Compounds without any hit were thinned out: in the full panel of roughly 83,000, 20% have a hit.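 Interpretation: 100, growth as untreated; towards 0, rising growth inhibition; 0, no net growth; 0 to -100, cell death. Compounds scoring below 10 were considered active.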 Unmarked numbers belong to inactive results. The source made the active and inactive calls.
test system: BT-549 breast; experiment: NCI-60 one-dose screen, 48 h (100 = growth as untreated, 0 = no growth, -100 = all killed); settings: 10 µM unless noted

First: Nc1nc(SCc2cccc([N+](=O)[O-])c2)c2[nH]cnc2n1
Second: O=C1NC(=O)c2cc([N+](=O)[O-])cc3cccc1c23
The growth of the first is higher: 103% for the first, 96% for the second.

Going from N/C(=N\c1nc2ccccc2[nH]1)NC(=O)Cc1cccc2ccccc12 to COCc1nc2ccccc2[nH]1, the growth rises from 85.3% to 164%.

Compared with COc1ccc(C2CC(c3cc(OC)c(OC)c(OC)c3)=NN2C(C)=O)cc1OCC(=O)Nc1nc2ccc(C(F)(F)F)cc2s1 (stereo not drawn), COc1c(C(C)=O)c(OCCCCOc2c(C(C)=O)c(OC)c3ccoc3c2OC)c(OC)c2occc12 is higher in growth: 47.5% for the first, 98.8% for the second.

Going from O=C(N/N=C/c1ccc([N+](=O)[O-])cc1)c1ccc(Br)o1 to O=C(O)c1cc([N+](=O)[O-])ccc1Br, the growth falls from 109% to 91.5%.

Compared with O=C(NCc1ccccc1)C(Cl)Cl, O=C(O)CSCc1nnc2n(Cc3ccccc3)c(=O)c3c4c(sc3n12)CCCC4 is lower in growth: 122% for the first, 101% for the second.

Compared with CC(C)OC(=O)Nc1cc(F)c(F)cc1F, COc1ccc(OC)c(NC=O)c1 is higher in growth: 104% for the first, 109% for the second.

First: Nc1cc(C(=O)O)[nH]c(=S)n1
Second: CNc1cc(C(=O)O)nc(NC)n1
The growth of the first is lower: 69.1% for the first, 88.7% for the second.

Going from COC(=O)c1cc2c(=O)[nH]cc3c2c(n1)CCC3 to CCOC(=O)c1c[nH]c2cc(OCC3CC3)c(OCC3CC3)cc2c1=O, the growth rises from 108% to 113%.

Going from O=c1[nH]c(CN2CCN(c3cccc(Cl)c3)CC2)nc2cc(Cl)ccc12 to O=c1cc(-c2ccccc2)oc2c(O)c(O)ccc12, the growth falls from 110% to 67.4%.

Going from c1ccc2c(c1)CN(CCCN1CCOCC1)C2 to CCN(CC)CCSC(=O)C(O)(c1ccccc1)C1CCCC1 (stereo not drawn), the growth falls from 121% to 109%.

First: Nc1cc(NN=C(c2ccc(O)cc2)c2ccc(O)cc2)c([N+](=O)[O-])cc1[N+](=O)[O-]
Second: Cc1cc(NN=C(c2ccc(O)cc2)c2ccc(O)cc2)c([N+](=O)[O-])cc1[N+](=O)[O-]
The growth of the first is higher: 102% for the first, 90.8% for the second.

Going from NC(=O)c1c(NC(=O)COC(=O)Cc2ccccc2F)sc2c1CCC2 to Nc1nnc(CSc2nnc3n(Cc4ccccc4)c(=O)c4c5c(sc4n23)CCCC5)s1, the growth rises from 106% to 117%.

Compared with CCCCOC(=O)c1c(C)[nH]c(/C=C2\N=C(c3ccc[nH]3)C=C2OC)c1C, COc1ccc(OC)c([N+](=O)[O-])c1C(=O)CNC(C)=O is higher in growth: 14.9% for the first, 84.5% for the second.

Going from CC(C)[N+](C)(C)CC(O)COc1cccc2ccccc12 (stereo not drawn) to COc1ccc2c3ccnc(C(F)(F)F)c3n(CCCCN)c2c1, the growth falls from 112% to 52.4%.

Compared with CCCCCCCCCCCCNC(=S)N/N=C/c1ccccc1O, CCCCCCCCCCCCCCNC(=O)Nc1ccc(Cl)c(Cl)c1 is lower in growth: 108% for the first, 24.7% for the second.

First: C=C1C(=O)O[C@H]2[C@H]1CC/C(COC(=O)NCc1ccc(Cn3c(=O)sn(-c4ccc(Cl)cc4)c3=O)cc1)=C\CC[C@@]1(C)O[C@@H]21
Second: N#Cc1c(Cl)nc(SCC2CO2)nc1-c1ccccc1 (stereo not drawn)
The growth of the first is lower: 66.1% for the first, 81.4% for the second.

In the case of COc1cc2c(c(OC)c1OC)-c1ccc(NNC(N)=S)c(=O)cc1[C@@H](NC(C)=O)CC2, the growth is reported as -5.6% (active).
For ClC1=C(Cl)C(Cl)=C(Cl)C1=Cc1ccccc1, the growth was -82.1% (active).
CCN=C1C=CC(=C(c2ccc(N(CC)CC)cc2)c2ccc(N(CC)CC)cc2)c2ccccc21 was tested, and the growth was -67.2% (active).
O=[N+]([O-])c1cc([N+](=O)[O-])c(NN=C(c2ccc(O)cc2)c2ccc(O)cc2)cc1Cl was tested, and the growth was -11.6% (active).
With O=C(C[n+]1ccn(CC(OCc2ccc(Cl)cc2Cl)c2ccc(Cl)cc2Cl)c1)c1ccc(F)cc1 (stereo not drawn) the growth was -94.9% (active).

test system: MDA-MB-435 melanoma; experiment: as above; settings: 10 µM unless noted

Going from Nc1nc(SCc2cccc([N+](=O)[O-])c2)c2[nH]cnc2n1 to O=C1NC(=O)c2cc([N+](=O)[O-])cc3cccc1c23, the growth falls from 104% to 100%.

First: N/C(=N\c1nc2ccccc2[nH]1)NC(=O)Cc1cccc2ccccc12
Second: COCc1nc2ccccc2[nH]1
The growth of the first is lower: 94.3% for the first, 102% for the second.

Compared with COc1ccc(C2CC(c3cc(OC)c(OC)c(OC)c3)=NN2C(C)=O)cc1OCC(=O)Nc1nc2ccc(C(F)(F)F)cc2s1 (stereo not drawn), COc1c(C(C)=O)c(OCCCCOc2c(C(C)=O)c(OC)c3ccoc3c2OC)c(OC)c2occc12 is lower in growth: 69.5% for the first, 57.9% for the second.

Going from O=C(N/N=C/c1ccc([N+](=O)[O-])cc1)c1ccc(Br)o1 to O=C(O)c1cc([N+](=O)[O-])ccc1Br, the growth falls from 108% to 98.5%.

Going from O=C(NCc1ccccc1)C(Cl)Cl to O=C(O)CSCc1nnc2n(Cc3ccccc3)c(=O)c3c4c(sc3n12)CCCC4, the growth rises from 103% to 112%.

Going from CC(C)OC(=O)Nc1cc(F)c(F)cc1F to COc1ccc(OC)c(NC=O)c1, the growth rises from 103% to 104%.

Compared with Nc1cc(C(=O)O)[nH]c(=S)n1, CNc1cc(C(=O)O)nc(NC)n1 is lower in growth: 98% for the first, 95.6% for the second.

Going from COC(=O)c1cc2c(=O)[nH]cc3c2c(n1)CCC3 to CCOC(=O)c1c[nH]c2cc(OCC3CC3)c(OCC3CC3)cc2c1=O, the growth falls from 119% to 107%.

Going from O=c1[nH]c(CN2CCN(c3cccc(Cl)c3)CC2)nc2cc(Cl)ccc12 to O=c1cc(-c2ccccc2)oc2c(O)c(O)ccc12, the growth falls from 103% to 68.8%.

Compared with c1ccc2c(c1)CN(CCCN1CCOCC1)C2, CCN(CC)CCSC(=O)C(O)(c1ccccc1)C1CCCC1 (stereo not drawn) is higher in growth: 98.2% for the first, 115% for the second.

Going from Nc1cc(NN=C(c2ccc(O)cc2)c2ccc(O)cc2)c([N+](=O)[O-])cc1[N+](=O)[O-] to Cc1cc(NN=C(c2ccc(O)cc2)c2ccc(O)cc2)c([N+](=O)[O-])cc1[N+](=O)[O-], the growth falls from 96.5% to 47.5%.

Compared with NC(=O)c1c(NC(=O)COC(=O)Cc2ccccc2F)sc2c1CCC2, Nc1nnc(CSc2nnc3n(Cc4ccccc4)c(=O)c4c5c(sc4n23)CCCC5)s1 is higher in growth: 105% for the first, 106% for the second.

First: CC(C)[N+](C)(C)CC(O)COc1cccc2ccccc12 (stereo not drawn)
Second: COc1ccc2c3ccnc(C(F)(F)F)c3n(CCCCN)c2c1
The growth of the first is higher: 118% for the first, 45.9% for the second.

First: CCCCCCCCCCCCNC(=S)N/N=C/c1ccccc1O
Second: CCCCCCCCCCCCCCNC(=O)Nc1ccc(Cl)c(Cl)c1
The growth of the first is higher: 80.5% for the first, 18.3% for the second.

First: N#Cc1c(Cl)nc(SCC2CO2)nc1-c1ccccc1 (stereo not drawn)
Second: COc1ccc(OC)c([N+](=O)[O-])c1C(=O)CNC(C)=O
The growth of the first is higher: 110% for the first, 103% for the second.

COc1cc2c(c(OC)c1OC)-c1ccc(NNC(N)=S)c(=O)cc1[C@@H](NC(C)=O)CC2 was tested, and the growth was -12.2% (active).
For ClC1=C(Cl)C(Cl)=C(Cl)C1=Cc1ccccc1, the growth was -54% (active).
With CCN=C1C=CC(=C(c2ccc(N(CC)CC)cc2)c2ccc(N(CC)CC)cc2)c2ccccc21 the growth was -31.6% (active).
For O=[N+]([O-])c1cc([N+](=O)[O-])c(NN=C(c2ccc(O)cc2)c2ccc(O)cc2)cc1Cl, the growth was -62.1% (active).
In the case of CCCCOC(=O)c1c(C)[nH]c(/C=C2\N=C(c3ccc[nH]3)C=C2OC)c1C, the growth is reported as -51.1% (active).
With O=C(C[n+]1ccn(CC(OCc2ccc(Cl)cc2Cl)c2ccc(Cl)cc2Cl)c1)c1ccc(F)cc1 (stereo not drawn) the growth was -92.5% (active).
